Bioassay records as filed in PubChem.
An excerpt weighted towards active compounds, which were near 1.7% of everything screened.
Vif inh: inhibitors of HIV Vif. HEK293T cells, Vif self-association by quenched fluorescence, imaging, 24 h. inhibition, % at 7.49 µM. 0.35% of 340,000 active; in the data active means inhibition above about 50%, passing the limit was not always enough
F508del corr: correctors of CFTR F508del function in bronchial epithelial cells; AID 720511; activity (quench increase), % at 7.58 µM; 0.36% of 350,000 active; CFBE cells, YFP halide quenching; stimulated with forskolin plus potentiator P3; % fluorescence drop versus neutral controls;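 active means mean added fluorescence quench of at least 8% versus neutral control, with both replicates also reaching 8%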;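 further: cells transiently co-express mutant CFTR-F508del with the halide-sensitive YFP; corrector assay measuring rescue of mutant channel to the surface after 24 h compound exposure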
FGF22 binding: FGF22 (human) thermal shift binding. Q9HCT0. recombinant FGF22 thermal shift, SYPRO orange fluorescence; percent of sucrose octasulfate shift, DMSO zero. activity (Tm shift, normalised), % at 9.99 µM. 1.5% of 340,000 active. AID 651658;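 active means mean Tm shift, scaled 0 neutral to 100 positive control, at about 1.3% or above, every replicate too, limit read from the data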
Target sequence (Q9HCT0 whole entry, looked up): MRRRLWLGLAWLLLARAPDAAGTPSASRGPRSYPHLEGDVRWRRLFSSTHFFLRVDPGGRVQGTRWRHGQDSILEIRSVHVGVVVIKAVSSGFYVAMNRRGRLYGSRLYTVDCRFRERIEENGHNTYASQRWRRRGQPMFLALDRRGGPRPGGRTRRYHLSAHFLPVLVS
A number is an active result; - = inactive; . = not tested or not shown; + = active, no number.

SMILES	Vif inh	F508del corr	FGF22 binding
CC(C)CC#Cc1ccc2c(c1)O[C@H](CN(C)Cc1ccncc1)[C@@H](C)CN([C@@H](C)CO)S2(=O)=O	.	-	-
CCOC(=O)c1c(NC(=O)CCN2CCOCC2)sc2c1CC(C)(C)OC2	-	.	.
C[C@H]1CN([C@@H](C)CO)C(=O)Cc2cc(NS(=O)(=O)c3ccc(Cl)cc3)ccc2O[C@H]1CN(C)C(=O)Nc1ccc(C(F)(F)F)cc1	.	-	-
Cc1ccc(OCC(=O)N/N=C2/SCC(=O)N2Cc2ccccc2)cc1	-	.	-
CC(C)(C)c1ccc(NC(=O)Nc2ccc(F)cc2)cc1	-	-	43
CCN(CC)c1ccc(/C=N/NC(=O)c2ccco2)cc1	-	.	.
CCN(CC)c1ccc(/C=N/NC(=O)c2ccco2)c(O)c1	-	35	-
O=C(C[C@H]1CC[C@H](NC(=O)Nc2cccc(F)c2)[C@@H](CO)O1)NCC1CCCCC1	.	-	-
CC(=O)c1cnc2scnn2c1=O	-	-	43
Cc1ccc2c(c1)N(C)/C(=C/c1cccc[n+]1C)S2	.	-	-
Oc1[nH]c(=S)sc1C=C1N=c2ccccc2=N1	.	-	-
CN1C(=O)c2cc(NC(=O)C3CCC3)ccc2OC[C@@H]2O[C@@H](CC(=O)NCCc3ccncc3)CC[C@@H]21	.	-	-
O=C1N=c2ccccc2=C1c1sc(=S)n(-c2ccc(O)cc2)c1O	-	-	-
CCOC(=O)c1ccc(NC(=S)NCCc2ccccc2F)cc1	-	-	44
CN1/C(=C\C=C(C#N)C#N)C(C)(C)c2ccccc21	118.9	-	-
COc1ccc(-c2csc(Nc3ccc(S(=O)(=O)Nc4cc(OC)nc(OC)n4)cc3)n2)cc1	-	.	.
O=C(C[C@H]1CC[C@@H]2[C@H](COC[C@H](O)CN2C(=O)c2ccccc2F)O1)N1CCCCC1	.	-	-
C[C@@H]1CN([C@H](C)CO)C(=O)Cc2cc(NS(=O)(=O)c3cccs3)ccc2O[C@@H]1CN(C)C(=O)Nc1ccccc1	.	-	-
CO[C@@H]1CN(C)C(=O)c2cc(NC(C)=O)ccc2OC[C@H](C)N(Cc2ccc(F)cc2)C[C@H]1C	.	-	-
O=C(C[C@H]1C=C[C@@H](NC(=O)C2CCOCC2)[C@@H](CO)O1)NCc1ccccc1Cl	.	-	.
COc1ccc(C(=O)Nc2c(N)nc(SCC(=O)c3ccccc3)[nH]c2=O)cc1	-	-	-
O=C(O)CCCCCCCCc1cn(Cc2ccc(C(=O)c3ccccc3)cc2)nn1	.	14	-
C[C@@H]1CCCCO[C@@H](CN(C)S(=O)(=O)c2cccs2)[C@@H](C)CN([C@@H](C)CO)C(=O)c2cc(NC(=O)Cc3ccccc3)ccc2O1	.	-	-
O=C(N/N=C/c1ccc(O)c(O)c1)c1cccc(S(=O)(=O)N2CCCCC2)c1	-	-	-
O=C(Nc1ccc(Cl)cn1)c1ccc([N+](=O)[O-])o1	-	-	42.9
SMILES	Vif inh	F508del corr	FGF22 binding
Cc1noc(C)c1S(=O)(=O)Nc1ccc2c(c1)C(=O)N([C@H](C)CO)C[C@H](C)[C@@H](CN(C)C(=O)C1CCCCC1)OCCCC[C@H](C)O2	.	-	-
COc1ccccc1C(=O)NC(=S)/C=C1/N(C)c2ccccc2C1(C)C	-	10.0	-
CC(=NNC(=O)c1ccncc1)c1ccc2ccccc2c1O	-	25	-
COc1ccc(CN(C)C[C@H]2OCCCC[C@H](C)Oc3ccc(NC(=O)Nc4ccc(C(F)(F)F)cc4)cc3C(=O)N([C@H](C)CO)C[C@H]2C)cc1	.	8.7	-
Cc1c(NS(=O)(=O)c2ccc(Cl)c(C(=O)OC(C)C(=O)NCc3ccco3)c2)c(=O)n(-c2ccccc2)n1C (configuration not stated)	-	-	-
CN(C)C(=O)[C@@H]1[C@@H](CO)[C@@H]2Cn3c(ccc(C4=CCCC4)c3=O)[C@H]1N2CC1CCCC1	.	-	.
COc1cccc(N=Nc2ccc3cccnc3c2O)c1	-	8.3	-
COc1ccc(CCNC(=O)CN(c2cccc([N+](=O)[O-])c2)S(C)(=O)=O)cc1OC	-	-	-
COc1ccc(-c2cc(NC=O)c3ncc(-c4ccc(OC)c(OC)c4)n3c2)cc1OC	-	.	-
NC(=O)c1ncn([C@@H]2O[C@H](CO)[C@@H](O)[C@H]2O)n1	-	-	-
C#C[C@]1(O)CC[C@H]2[C@@H]3CCc4cc(OC5CCCC5)ccc4[C@H]3CC[C@@]21C	-	8.7	-
C=CCNc1nc(Cl)nc(Nc2ccc(OC)cc2)n1	-	.	.
CCOc1cc(CNc2ccc(S(N)(=O)=O)cc2)ccc1OCC(=O)NC(C)(C)C	-	-	-
Cc1c(Cl)c(C(F)(F)F)nn1CC(=O)NCc1ccco1	-	-	43
CC(C)NC(=O)N(C)C[C@H]1Oc2ncc(C#CC3CCCCC3)cc2C(=O)N([C@@H](C)CO)C[C@H]1C	.	-	.
C[C@H](CO)N1C[C@H](C)[C@@H](CN(C)C(=O)Nc2ccc(C(F)(F)F)cc2)OCCCC[C@H](C)Oc2ccc(NS(=O)(=O)c3cn(C)cn3)cc2C1=O	.	-	-
CC(C)(C)NC(=O)CSc1nc(N)c(NC(=O)c2ccccc2F)c(=O)[nH]1	-	-	43.6
COc1ccccc1S(=O)(=O)N[C@H]1C=C[C@H](CC(=O)N2CCN(C)CC2)O[C@@H]1CO	.	-	-
CN(C)c1nn2c(-c3ccccc3)nnc2o1	-	-	43
N#Cc1ccc(C(=O)OCC(=O)Nc2cccc(S(=O)(=O)N3CCCCC3)c2)cc1	-	-	-
CCCNC(=O)N1CC(=O)N2[C@H](CO)[C@H](c3ccc(-c4cccc(C)c4)cc3)[C@@H]2C1	.	-	-
Cn1cnc(CCNC(=O)C[C@@H]2CC[C@H]3[C@@H](COC[C@@H](O)CN3C(=O)C3CC3)O2)c1	.	-	-
C=CCNc1nc(Cl)nc(Nc2ccc(OC)cc2OC)n1	-	-	43
C[C@H]1CN([C@@H](C)CO)C(=O)c2cc(NC(=O)Cn3cnnn3)ccc2O[C@H]1CN(C)Cc1ccc(Cl)c(Cl)c1	.	-	-
COc1ccccc1C#Cc1ccc([C@H]2[C@@H](CO)N(C(=O)C3CCCCC3)[C@H]2C#N)cc1	.	-	-
SMILES	Vif inh	F508del corr	FGF22 binding
C[C@H](CO)N1C[C@H](C)[C@H](CN(C)C(=O)NC2CCCCC2)Oc2ncc(C#CCN(C)C)cc2C1=O	.	.	-
CCn1c(SCC(=O)NCC2CCCO2)nnc1-c1ccc(Cl)cc1 (configuration not stated)	54	-	-
O=C(Nc1ccc2c(c1)nc1n2CCOC1)c1ccccc1	58.3	.	.
CN(C[C@H]1N[C@@H](CO)[C@H]1c1ccc(-c2cccc(F)c2)cc1)C(=O)CC1CC1	.	-	-
C[C@@H]1CN([C@H](C)CO)C(=O)Cc2cc(NS(=O)(=O)c3cccs3)ccc2O[C@H]1CN(C)C(=O)Nc1ccccc1	.	-	-
CCCCn1c(=O)cc(N2CCOCC2)[nH]c1=O	.	-	-
COc1cccc(NC(=O)COC(=O)c2c(C)noc2C)c1	-	-	-
CC1(C)CC(=O)C2=C(C1)NC1=C(C(=O)c3ccccc31)C2c1ccccc1 (configuration not stated)	-	.	-
